# Assay outcomes deposited in PubChem BioAssay by several laboratories.
# An excerpt weighted towards active compounds, which were near 5.2% of everything screened.
# ALR H2O2 inh: inhibitors of human ALR sulfhydryl oxidase, primary screen, biochemical, H2O2 detection, HRP-luminol luminescence, single point; FAD-linked sulfhydryl oxidase ALR (Homo sapiens), P55789; purified ALR, DTT oxidation; inhibition, % (test concentration not listed); 290,000 compounds, 3.8% hits;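 active = mean replicate inhibition above about 79%, with every replicate also reaching it, limit read from the data; inconclusive = only one of the two criteria met; inactive = mean below limit and not every replicate reaching it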
# CendR NRP1 mod: modulators of CendR peptide binding to NRP-1, primary screen, biochemical, fluorescence polarization, uHTS. 360,000 compounds, 0.85% hits. FAM-RPARPAR peptide binding to NRP-1. inhibition, % at 25 µM;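 active = inhibition or corrected inhibition above about 18%, plus a signal ratio from 0.5 to 1.5, limit read from the data, passing the limit was not always enough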
# Yeast superoxide: reduction of superoxide in aged yeast, primary screen, HTS; S. cerevisiae aged cells, superoxide DHE fluorescence; hits give low values; superoxide response (% of plate mean), % at 10 µM; 330,000 compounds, 0.18% hits; AID 2690, 2010;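 active = superoxide response under a set limit, about three screen SD below normal, cut at about 65% in these data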;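 also: yeast aged for seven days with compound at 30 °C before DHE staining; 100% = average MFI of all compound-treated wells on the plate with controls excluded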
# APOBEC3G inh: APOBEC3G DNA deaminase inhibitors, primary screen, biochemical, fluorescence, single-stranded DNA substrate, uHTS. 330,000 compounds, 0.28% hits. recombinant A3G, ssDNA deamination FAM/TAMRA fluorescence. AID 493012, 2011. inhibition, % at 20 µM;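 active = inhibition of at least 40% at 20 µM, with no more than 30% in the related APOBEC3A deaminase screen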;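 also: plate controls were DMSO wells with A3G for no effect and wells lacking A3G enzyme for full effect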
# Target sequence (Q9HC16 whole entry, looked up): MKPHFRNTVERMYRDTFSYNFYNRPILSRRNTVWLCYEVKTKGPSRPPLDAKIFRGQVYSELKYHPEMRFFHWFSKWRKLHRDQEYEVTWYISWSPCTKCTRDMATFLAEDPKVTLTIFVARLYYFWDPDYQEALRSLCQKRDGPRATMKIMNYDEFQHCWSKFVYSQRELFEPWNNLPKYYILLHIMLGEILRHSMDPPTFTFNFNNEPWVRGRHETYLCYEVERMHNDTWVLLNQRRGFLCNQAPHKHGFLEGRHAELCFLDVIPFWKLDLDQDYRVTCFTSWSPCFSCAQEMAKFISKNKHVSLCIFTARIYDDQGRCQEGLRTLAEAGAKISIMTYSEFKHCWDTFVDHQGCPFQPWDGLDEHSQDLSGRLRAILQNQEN
# PfM18AAP inh: PfM18AAP inhibitors, malaria aminopeptidase, primary screen, biochemical, QFRET, recombinant enzyme; 290,000 compounds, 1.2% hits; H-Glu-NHMec fluorogenic cleavage; AID 1822, 2009; inhibition, % at 7.35 µM;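 active = inhibition above the campaign mean inhibition over all tested compounds plus 3 SD, cut at about 28% in these data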;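 also: 0% = plate median of test compound wells and 100% = 2 mM ZnCl2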
# A3A deaminase: APOBEC3A ssDNA deaminase inhibitors, primary screen, selectivity assay for APOBEC3G inhibitor project, biochemical, FAM/TAMRA oligo cleavage fluorescence; recombinant A3A, FAM/TAMRA ssDNA deamination fluorescence; inhibition, % at 20 µM; 330,000 compounds, 0.41% hits; AID 493011, 2011;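 active = at least 40% inhibition at 20 µM here, with at most 30% in a related deaminase screen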;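 also: plate controls were A3A with DMSO for no effect and wells lacking A3A enzyme for full effect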
# Active calls of the source: *; ? = inconclusive; · = no result given.
SMILES,ALR H2O2 inh,CendR NRP1 mod,Yeast superoxide,APOBEC3G inh,PfM18AAP inh,A3A deaminase
CCOC(=O)C1=C(C)N=c2s/c(=C\c3ccc(OCC(=O)O)cc3)c(=O)n2C1c1ccccc1 (stereo not drawn),98*,-33,101,1,7,5
CC1=C(C(=O)OCCOC(C)C)C(c2cccc3ccccc23)NC(=O)N1 (stereo not drawn),-15,-8,94,-3,·,-2
O=C(c1cc2ccccc2oc1=O)N(Cc1ccccc1)CC1CCCO1 (stereo not drawn),-2,-6,109,-3,0,-1
Cc1ccc(Cl)cc1NCN1C(=O)c2ccccc2C1=O,·,-4,·,·,·,·
CN(C)c1ccc(NC(=O)CSc2nnc(-c3cnccn3)n2C)cc1,99*,5,94,-3,14,-2
O=C(COC(=O)c1ccc2ncsc2c1)Nc1ccccc1Cl,-6,-2,40*,-5,·,0
CCn1nc(NS(=O)(=O)c2ccccc2[N+](=O)[O-])c2cc3cccc(C)c3nc21,92*,-4,95,-3,6,-5
CCOC(=O)Cn1nnnc1C(CC)N(Cc1cccs1)Cc1cc2cc(C)ccc2[nH]c1=O (stereo not drawn),-4,2,96,-5,-7,-7
CC1(C)CC2(CCCN(C(=S)Nc3ccccc3)C2)CCO1 (stereo not drawn),·,-1,73,-9,-5,5
CC[N+]1(C)CCC(=C2c3ccccc3CC(=O)c3sccc32)CC1 (stereo not drawn),-45,-2,109,-7,0,0
CCCCCN1C=CC=C/C1=C\C=C(C#N)C#N,99*,-28,94,-7,5,-8
Cc1ccccc1NC(=O)C1=CC=CN2CCS(=O)(=O)N=C12,·,6,91,0,·,0
CN(C)CCn1c2c(c(SCC(=O)Nc3ccc4c(c3)OCCO4)nc1=O)CCCC2,97*,-2,98,-5,·,-3
CCOc1ccc(-n2c(C)nnc2SCC(=O)N(CC)CC)cc1,-7,0,121,-5,-3,-1
O=C(c1ccnc(Cl)c1)N1CCCC(Nc2ccc(F)cc2)C1 (stereo not drawn),29,10,118,-2,3,-1
COc1ccc(N2CCN(C(CNC(C)=O)c3ccc4c(c3)OCO4)CC2)cc1 (stereo not drawn),88*,-1,116,-3,6,-5
COc1ccccc1Cc1c(-c2ccc(C#N)cc2)nc2ccc(Br)cn12,·,-25,·,·,·,·
Cn1c(SCC(=O)c2ccc(F)cc2)ncc(C(=O)Nc2ccccc2)c1=O,-17,27*,100,-7,·,-5
COc1ccc(CN(C)C(=O)c2cc(S(=O)(=O)NCc3ccccc3)ccc2C)c(OC)c1,-30,6,90,-3,·,-1
O=C(NNC(=O)c1ccc(O)cc1O)c1ccc(-c2ccccc2)cc1,1,7,97,-6,18,0
COc1cccc(COc2nc3c(c(=O)n(C)c(=O)n3C)n2C)c1,-2,6,97,6,-1,9
O=C(NNC(=O)c1ccccc1Cl)c1cccnc1,-2,23*,101,-12,-2,-4
CN(CC(=O)NNC(=O)c1cccnc1)S(=O)(=O)c1cc(Cl)ccc1Cl,-6,40*,102,-7,-8,-3
O=C(CSCC(=O)N1CCCCC1)Nc1nc(-c2ccc(Cl)s2)cs1,8,-1,95,-1,-1,0
Cc1ccccc1NC(=O)c1ccc2c(c1)CCN2S(C)(=O)=O,-10,-1,101,-5,-2,-5
CCn1c(-c2ccccn2)nc2cc(S(=O)(=O)N(C)C)ccc21,99*,13,109,-8,2,-1
COC(=O)CCCC1=CC2=C(c3ccccc3)C(=O)C(C)(OC(=O)C3CCCC3)C(=O)C2=CN1CCCCO (stereo not drawn),-67,20,104,-1,·,2
